For 141 molecules, Inhibition % results are on record in article PMC9574860, “Chemical Toolkit for PARK7: Potent, Selective, and High-Throughput” (Journal of Medicinal Chemistry, 2022).

About 400 (5.1%) of roughly 7,900 compounds showed an effect of 50% or more. This excerpt belongs to a sample that is enriched for strong results.

The target of the experiment is Parkinson's disease protein 7 (PARK7/DJ1) (human, UniProt Q99497). Description: primary screen, percent inhibition; read as competition with a fluorescent probe by fluorescence polarization; higher = more effect of the substance. The note with it: 100 µM. In outline: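 Covalent fragments at 100 μM final were incubated 2 h with 0.2 μM PARK7, then 20 nM probe JYQ-107 added for a further 2 h. Fluorescence polarization read at 480/520 nm; relative FP loss versus reference controls gave remaining enzyme activity.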
Sequence of Parkinson's disease protein 7 (PARK7/DJ1) (Q99497 whole entry, looked up, the tested form may be a part): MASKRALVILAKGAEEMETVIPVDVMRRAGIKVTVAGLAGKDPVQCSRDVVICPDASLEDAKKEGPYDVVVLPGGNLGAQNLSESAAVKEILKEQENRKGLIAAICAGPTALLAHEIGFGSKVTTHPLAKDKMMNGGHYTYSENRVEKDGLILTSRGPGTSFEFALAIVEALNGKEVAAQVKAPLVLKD
Turning to `CCOC(=O)c1ccccc1NC(=O)CCl`, the Inhibition % stood at 7.46%.

Turning to `CCCN1CCN(c2oc(-c3ccco3)nc2C#N)CC1`, the Inhibition % worked out at 9.64%. With `Cc1cccc(OCCNC(=O)CCl)c1`, the Inhibition % is listed as 12.5%. For the molecule `CCN1CCN(c2oc(-c3ccco3)nc2C#N)CC1`, the Inhibition % is on record as 9.73%.

As to `CN(c1cnn(C)c1)S(=O)(=O)c1ccccc1S(=O)(=O)F`, the Inhibition % worked out at 98.1%.

Regarding `N#Cc1cccc(OCC(F)(F)F)n1`, the Inhibition % is -0.809%. Consider `Cc1ccc(NC(=O)CCl)cc1I`, for which the Inhibition % was 81.5%.

Turning to `CS(=O)(=O)NC1CCCN(C(=O)C=Cc2cccnc2)C1` (stereo not drawn), the Inhibition % is 5.3%. Consider `CC1CC(N2CCc3sccc3C2)C(=O)O1` (stereo not drawn), for which the Inhibition % was found to be 13.9%. For `CN(Cc1ccc(F)cc1)C(=O)CCl`, the Inhibition % stood at 39.9%. `C=CC(=O)N1C[C@H](CC)CC[C@H]1C` (racemic): the Inhibition % came to 10.5%. As for `C=CC(=O)N1CC(S(=O)(=O)N2CCc3ccccc32)C1`, the figure is 3.57%. With `Cc1ccnc(NS(=O)(=O)c2ccc(S(=O)(=O)F)cc2)c1`, the Inhibition % was 16.1%.

As for `COc1cccc(CN(C)C(=O)CCl)c1`, the Inhibition % is recorded as 76.7%. Take `O=C(CCl)c1ccoc1`: the Inhibition % came out at 76.6%. As for `O=C(N1CCc2[nH]c3ccc(F)cc3c2C1)n1ccnc1`, the figure is 36.3%; as for `Cn1ncc(C(F)(F)F)c1B1OC(C)(C)C(C)(C)O1`, 8.08%. As for `C=CC(=O)N1CCCCC1c1nc2ccccc2o1` (stereo not drawn), the figure is 7.43%; as for `Cc1ccc(S)nc1`, 7.53%; as for `Cc1cc(C(=O)CCl)c(C)n1-c1ccc(F)cn1`, 5.68%. In the case of `O=C(CCl)N1c2ccccc2Sc2ccccc21`, the Inhibition % is 1.08%.

For the molecule `C=C(C)Cn1c(C#N)nc(C)c1C`, the Inhibition % is reported as 2.82%. Regarding `CCOc1ccncc1S(=O)(=O)Oc1cccc(F)c1`, the Inhibition % turned out to be 58.4%. On to `Cc1ccc(Sc2ccc(NC(=O)CCl)cc2)cc1C`, for which the Inhibition % was 34.5%. The same measure for `O=C(CCl)Nc1ccccc1C(=O)Nc1ccc(F)cc1`: 6.28%; for `N#CC(=Cc1ccccc1)C(=O)O`: 0.493%. With `CC1(C)OB(c2ccc(Cl)cc2)OC1(C)C`, the Inhibition % amounted to 4.5%.

As for `COC(=O)c1cccc(S(=O)(=O)F)n1`, the Inhibition % was 7.02%. Take `O=C(CCl)Nc1ccon1`: the Inhibition % came to 14.8%.

In the case of `CC1=C(C)CN(c2nccnc2C#N)CC1`, the Inhibition % came out at 26%. For the molecule `O=C(CCl)Nc1ccc(N2CCCC2=O)cc1`, the Inhibition % came to 9.28%.

On to `O=C(CCl)Nc1ccc2c(c1)OC(F)(F)O2`, for which the Inhibition % is given as 37.9%.

Consider `C=CC(=O)NC(C)(C)c1noc(C(C)(C)C)n1`, for which the Inhibition % is 17.1%. As to `Cn1c(=O)oc2cc(C(=O)CCl)ccc21`, the Inhibition % came to 0.517%. As for `CSC1(CNc2cccc(C#N)n2)CCC1`, the figure is 11.9%. Take `CC(C)C(=O)Nc1ccc(C(=O)CCl)cc1`: the Inhibition % is 2.39%. In the case of `O=C1SCCN1CC(=O)N1CCCc2ccccc21`, the Inhibition % is given as 7.03%.

As to `C#CC(=O)Cc1ccccc1`, the Inhibition % is given as 7.8%.

Take `O=C(CCl)NC1CCCC1`: the Inhibition % is 15.6%.

For the molecule `CN(C)C(=O)c1ccc(NC(=O)CCl)cc1`, the Inhibition % turned out to be 44.1%. Turning to `C=CC(=O)N1CCN(Cc2ccon2)CC1`, the Inhibition % is listed as 4.28%. As to `CC(=O)NCc1ccc(S(=O)(=O)F)cc1`, the Inhibition % was 32.8%. With `O=C(O)c1ccc(C2OCCO2)cc1`, the Inhibition % stood at 7.82%. For the molecule `CN(C)C(=O)Sc1cnc2nccn2c1`, the Inhibition % was determined as 3.18%.

For `O=C(Nc1ccccc1)c1cccnc1S`, the Inhibition % is recorded as 3.52%. As for `COc1ccc(C2CCCN2C(=O)n2ccnc2)cc1` (stereo not drawn), the Inhibition % was determined as 6.77%. For the molecule `C=CC(=O)N1CCN(C)c2cc(F)ccc21`, the Inhibition % is recorded as 14.6%.

For the molecule `N#Cc1ccc(N2CCC3(CCOC3)C2)cn1` (stereo not drawn), the Inhibition % was -4.97%. Turning to `O=C(NCC12CCCN1CCC2)c1cccc(S(=O)(=O)F)c1`, the Inhibition % was 86.4%. With `N#CN(CCn1cncn1)c1ccccc1`, the Inhibition % is 6.47%. As for `CC(C)(C)C(=O)NCc1ccc(C(=O)CCl)s1`, the figure is 76.2%; as for `O=C(CCCl)Nc1ccc(Cl)cc1`, 9.16%; as for `C=CC(=O)N1C2CCC1CC(CC(F)F)C2` (stereo not drawn), 6.6%. The same measure for `O=C(CCl)Nc1cc(Cl)ccc1-n1cncn1`: 11%; for `O=C(CCl)NNC(=O)c1cc2c(s1)CCCC2`: 4.38%. With `COC(=O)c1ccc(NC(=O)CCl)cc1`, the Inhibition % is given as 60.9%. Turning to `O=C(NCC1CCC(O)C1)c1cc(B(O)O)ccc1F` (stereo not drawn), the Inhibition % came to 1.49%. The same measure for `c1cc2ccc(OCC3CO3)cc2[nH]1` (stereo not drawn): 5.75%.

For `C=CC(=O)Nc1c(C)nn(C(C)C)c1C`, the Inhibition % is 0.88%.

In the case of `O=C(CCl)Nc1cc(C(F)(F)F)ccc1Cl`, the Inhibition % is 4.72%. The same measure for `O=C(CCl)NC(=O)Nc1ccccc1`: 28.5%; for `COc1ccc2cc(CN(C)C(=O)CCl)ccc2c1`: 8%. In the case of `CN(C(=O)CCl)c1ccc([N+](=O)[O-])cc1`, the Inhibition % was found to be 93.5%. As to `COc1ccccc1CCNC(=O)CCl`, the Inhibition % came out at 15.8%.

Take `COCc1ncsc1C(=O)Nc1cccc(S(=O)(=O)F)c1`: the Inhibition % amounted to 8.52%.

`C=CC(=O)N1CCC(n2cccc2)CC1`: the Inhibition % was 6.94%. On to `CN(C(=O)CCl)c1nc2ccccc2s1`, for which the Inhibition % amounted to 3.42%. `Sc1nnnc2ccccc12`: the Inhibition % worked out at 3.52%. For `N#Cc1ccc(C(=O)O)c(=O)[nH]1`, the Inhibition % was 83.7%. Regarding `N#CCc1ccc(NC(=O)CCl)cc1`, the Inhibition % turned out to be 88.8%.

`Cc1cccc(Oc2ccc(NC(=O)CCl)cc2)c1`: the Inhibition % is given as 81.6%. Take `Cc1ccc(CNC(=O)n2ccnc2)cc1`: the Inhibition % worked out at 104%.

Regarding `CCc1ccc(NC(=O)CCl)cc1`, the Inhibition % was 99.1%. Turning to `COc1ccccc1CN(C)C(=O)CCl`, the Inhibition % was 98.6%. As for `C=CC(=O)N1CCC(C(=O)NCC(F)(F)F)C1` (stereo not drawn), the figure is 4.08%; as for `C=CC(=O)NCC1(C)CC(F)(F)C1`, 5.99%; as for `CC1(C)OB(c2ccc(OCCc3ccccn3)cc2)OC1(C)C`, -0.0918%.

As to `Cc1nnc(CN(C#N)c2ccc(F)c(Cl)c2)o1`, the Inhibition % was 5.26%. Turning to `COc1ccc(CNC(=O)CCl)cc1OC`, the Inhibition % came out at 6.67%. In the case of `COc1ccccc1COCC1CO1` (stereo not drawn), the Inhibition % is 4.72%. As to `CCOC1CC(c2nc(-c3cccc(B(O)O)c3)no2)C1` (stereo not drawn), the Inhibition % is -4.81%. The same measure for `Cc1sc(NC(=O)CCl)c(C#N)c1C`: 9.37%. With `C=CC(=O)NCCc1nnc2n1CCCCC2`, the Inhibition % turned out to be 8.54%. On to `CC1=NOC(=O)C1CC(=O)O` (stereo not drawn), for which the Inhibition % turned out to be 99%.

With `C=CC(=O)NC1(C2CC2)CCOCC1`, the Inhibition % was determined as 7.04%. Consider `CC1(C)OB(c2ccc3cc(N)ccc3c2)OC1(C)C`, for which the Inhibition % worked out at 87.8%. On to `O=S(=O)(F)c1nc2ccccc2s1`, for which the Inhibition % was 12.9%. On to `O=C(CCl)C1CCOCC1`, for which the Inhibition % came to 99%. For `C=CC(=O)NCC1CC2(CCC2)CO1` (stereo not drawn), the Inhibition % is 5.74%. For `O=C(CCCl)Nc1ccc(F)cc1`, the Inhibition % was determined as 5.87%.

As to `CC(C)(C)OC(=O)N1CCOc2cccc(B3OC(C)(C)C(C)(C)O3)c2C1`, the Inhibition % was 3.79%. With `C=CC(=O)N1CCN(CC2CCOCC2)CC1`, the Inhibition % is recorded as 12.9%.

Consider `O=C1SCCN1CN1CCC(c2ccccc2)CC1`, for which the Inhibition % was 11.7%.

For `O=C(C1CCOCC1)N1CCC(S(=O)(=O)F)C1` (stereo not drawn), the Inhibition % was 19.5%. The same measure for `O=c1[nH]nc(-c2cccs2)o1`: 12.1%; for `CC(C)N1CCN(c2oc(-c3ccco3)nc2C#N)CC1`: 10%; for `O=C(C=Cc1ccccc1)c1ccc(S(=O)(=O)F)cc1`: 10.9%. Turning to `N#CC(=Cc1ccccc1)C(=O)Nc1nncs1`, the Inhibition % amounted to 3.58%. The same measure for `C=CC(=O)N[C@H]1C[C@H](C)S(=O)(=O)c2sccc21`: 7.51%. As to `O=C1CCCN1CCCl`, the Inhibition % came out at 5.09%. As for `Cc1c(C#N)c(NC(=O)CCl)n(C2CCCCC2)c1C`, the figure is 15.6%; as for `C=CC(=O)N(CC)C1CCOC(C)(C)C1` (stereo not drawn), 8.38%. On to `COc1ccc(NC(=O)CCl)cc1Cl`, for which the Inhibition % is listed as 28.1%.

With `C=CC(=O)NCc1nnc(C2CC2)o1`, the Inhibition % is on record as 6.84%.

Turning to `Sc1nncc2ccccc12`, the Inhibition % was 8.48%.

Regarding `O=c1[nH]c(-c2cccs2)no1`, the Inhibition % worked out at 3.67%. Turning to `COc1ccc(S(N)(=O)=O)cc1NC(=O)CCl`, the Inhibition % is 2.41%.

Take `O=C(NCC(F)(F)F)n1ccnc1`: the Inhibition % was determined as 6.27%. On to `Cc1ccc(-c2nnc(SC3CC(C)OC3=O)o2)cc1` (stereo not drawn), for which the Inhibition % turned out to be 7.51%. Turning to `O=C(CCl)NCCc1ccc(Cl)cc1Cl`, the Inhibition % was 23.1%. Regarding `Cn1cc(C(=O)CCl)cn1`, the Inhibition % is reported as 77.2%. Take `COc1cc(C)c(C(C)NC(=O)CCl)cc1OC` (stereo not drawn): the Inhibition % was 3.84%.

`O=C(CCl)c1ccc(Cl)cc1`: the Inhibition % is on record as 75.6%. As for `N#CN(Cc1nnc(C2CCC2)o1)c1ccc(F)c(Cl)c1`, the figure is -0.412%; as for `COc1ccc(S(=O)(=O)N(C)C)cc1NC(=O)CCl`, 20.4%; as for `COc1ccc(CN(C)C(=O)CCl)cc1F`, 58.3%.

With `CS(=O)(=O)NCCc1ccc(C(=O)CCl)s1`, the Inhibition % was determined as 97.6%. With `CCc1c(OC(=O)NC)noc1C`, the Inhibition % stood at 84.6%. For `CN(CCC1CCOCC1)c1nc2ccccn2c1C#N`, the Inhibition % is 5.08%. For the molecule `O=C(CCl)Nc1ccc(OC(F)(F)F)cc1`, the Inhibition % came to 86%. Turning to `Nc1nccnc1S`, the Inhibition % is reported as 26.8%.

Take `CNC(=O)c1ccc(NC(=O)CCl)cc1`: the Inhibition % came to 16.6%. Turning to `CN(C(=O)C(C#N)=Cc1ccco1)c1ccc(F)cc1`, the Inhibition % stood at 8.11%.

In the case of `Cn1nccc1C(=O)CCl`, the Inhibition % was 15.4%. As for `COc1cc(C=C(C#N)C(N)=O)ccc1OC(C)C`, the figure is 4.85%; as for `CC1(C)OB(c2ccc(N)cc2)OC1(C)C`, 5.89%. With `C=CC(=O)N1CCC12CCOC2` (stereo not drawn), the Inhibition % came to 7.06%. With `O=C(C1CCOCC1)N1CCC(CS(=O)(=O)F)CC1`, the Inhibition % is reported as 20.1%. In the case of `COCc1n[nH]c(=O)o1`, the Inhibition % is reported as 2.07%. With `Cl.O=C(CCl)Nc1ccc(N2CCCCC2)cc1`, the Inhibition % worked out at 89.3%.

As for `COc1ccccc1C(=O)Nc1cccc(S(=O)(=O)F)c1`, the Inhibition % was found to be 4.59%. On to `COc1ccccc1CNC(=O)CCl`, for which the Inhibition % is 28%. On to `C=CC(=O)N1CCCCC1CS(C)(=O)=O` (stereo not drawn), for which the Inhibition % is listed as 5.69%. Consider `O=C(CCl)Nc1ccc(NC(=O)c2cccs2)cc1`, for which the Inhibition % came out at 28%. As to `O=C(CCl)N(C1CCCC1)C1CCS(=O)(=O)C1` (stereo not drawn), the Inhibition % is recorded as 7.16%. For `Cn1cc(C(=O)O)c(CCCCl)n1`, the Inhibition % turned out to be 6.81%. With `C=CC(=O)Nc1ccc2c(c1)N(C)CCO2`, the Inhibition % amounted to 52.4%. Regarding `Nc1cccnc1S`, the Inhibition % is listed as 101%. Take `O=C(CCl)Nc1ccc(Br)cc1F`: the Inhibition % is recorded as 71.1%.

Regarding `Cc1ccc2cccc(OC(=O)N(C)C)c2n1`, the Inhibition % is recorded as 5.34%. As to `Cc1ccc(S(=O)(=O)F)cc1`, the Inhibition % is recorded as 2.62%.
